# Source: PubChem
# ERG Ets-DNA blk: inhibitors of human ERG Ets domain-DNA interaction. Potency, µM (series often up to 76.9 µM), for the others: top-dose FP activity, negative = inhibition, usual class: inhibitors. fluorescence polarization, His-ERG Ets domain / labelled DNA. P11308. hit rate 0.028% among 370,000; active = well fitted inhibition curve with a large enough effect in the polarisation, with a control signal flat; inconclusive = small, poorly fitted or top-dose-only effect, or effect the other way, or a change in a side signal; inactive = no such curve, though single readings can be large or run the other way; the % refers to the polarisation;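 note: polarization taken with two DNA probes labelled with fluorescein and Texas red; % of control where 0% means no effect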
#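 His-tagged ERG Ets domain (1 uM in the protein solution; 300mM KCl, 50mM Tris-HCl, 1mM EDTA, 1mM DTT, pH 7.5) received compound, then a probe mix of 5 nM fluorescein-DNA and 100nM Texas-615-DNA. Fluorescence polarization was read for both dyes.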
# Mito fusion yeast: blocks mitochondrial division or promotes mitochondrial fusion; S. cerevisiae fusion-defective mutant growth rescue, CellTiterGlo 48 h; hit rate 0.23% among 320,000; Potency, µM (top dose mostly 46.1 µM), inactives show at the highest dose growth rescue (activation), actives largely listed as activators; AID 485298; note: % of control where 0% means no effect; nearly all actives have a fitted effect of over 45% in size
#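 Temperature-sensitive fusion-defective S. cerevisiae (e.g. fzo1-1, mgm1-5) were grown with compound in YPEG medium (3% ethanol, 3% glycerol) for 48 hours at 37C. Growth rescue was measured as viability by CellTiterGlo luminescence after 10 minutes at ambient.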
# B2AR arrestin: beta2AR (human) beta-arrestin recruitment activity | P07550 | beta-arrestin recruitment to beta2AR, cell-based reporter | Potency, µM (top dose mostly 46.1 µM), for inactives: top-dose activation, usual class: activators | hit rate 0.02% among 330,000 | AID 492947;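 note: 0% = DMSO controls and full agonism = EC100 isoproterenol or metaproterenol; nearly all actives have a fitted effect of over 65% in size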
# Target sequence (P07550 whole entry, looked up): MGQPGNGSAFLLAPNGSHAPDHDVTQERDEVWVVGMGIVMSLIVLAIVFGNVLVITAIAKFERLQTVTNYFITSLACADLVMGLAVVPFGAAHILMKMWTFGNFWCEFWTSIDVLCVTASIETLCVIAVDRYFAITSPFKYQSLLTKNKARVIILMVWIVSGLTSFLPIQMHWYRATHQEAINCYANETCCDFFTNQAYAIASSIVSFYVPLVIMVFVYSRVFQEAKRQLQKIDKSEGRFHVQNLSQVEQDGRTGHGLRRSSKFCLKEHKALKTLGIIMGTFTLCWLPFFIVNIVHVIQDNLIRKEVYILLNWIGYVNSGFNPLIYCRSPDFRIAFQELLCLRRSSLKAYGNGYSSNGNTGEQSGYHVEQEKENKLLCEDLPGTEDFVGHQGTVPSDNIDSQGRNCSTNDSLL
# BRCA1 expr act: BRCA1 expression activation | MCF7-BRCA1-FFLuc reporter, luminescence, 48 h; response scale: scaled: vehicle 0%, 10 µM genistein 100% | Potency, µM (doses to about 46.1 µM), for inactives: at the highest dose activation, most hits filed as activators | hit rate 1.1% among 380,000 | AID 624202; note: nearly all actives have a fitted effect of over 80% in size
#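 Luminescence from a BRCA1-driven firefly luciferase in MCF7 cells was the read-out, taken 15 min after substrate addition following 48 h compound exposure at 37 °C. Data were normalized to a 10 microM genistein control and DMSO vehicle.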
# An asterisk follows results filed as active; u = inconclusive; x = not tested or not shown. Hits are enriched below; roughly 1.2% of the tested compounds scored in any of these assays. Unless noted, calls come from the whole dose curve; as a rule, active = well fitted curve in the direction sought with a large enough effect; inconclusive = small, poorly fitted or top-dose-only effect, or another doubt; inactive = no such curve, though single readings can be large; an effect the other way counts as inactive or inconclusive. Potency is the fitted concentration of half-maximal effect.
SMILES,ERG Ets-DNA blk,Mito fusion yeast,B2AR arrestin,BRCA1 expr act
Fc1ccc(OCc2nc(-c3cccs3)no2)cc1,-2%,9%,0%,7.9µM*
CC(C)(C)CC(=O)O/N=C(\N)c1ccccn1,7%,2%,0%,5µM*
COc1cc2nc(N3CCCN(C)CC3)nc(NC3CCNCC3)c2cc1OC,x,x,x,0%
C(=Nc1cnc2ccccc2c1)c1ccnc2ccccc12,x,x,x,6%
COc1ccc(C2Nc3ccccc3C(=O)N2Cc2ccco2)cc1 (stereo not drawn),x,x,x,2%
COc1cc(NC(=O)CC(C)C)ccc1NC(=O)c1ccco1,x,x,x,7.9µM*
COc1ccc(C2CC(c3cccs3)=NN2C(=O)CSc2nnnn2C)cc1OC (stereo not drawn),-5%,-1%,0%,-4%
Cc1ccc(SCC(=O)NCCSC(C)(C)C)cc1,1%,-3%,1%,8.9µM*
O=C(NCC(c1cccs1)S(=O)(=O)c1cccs1)c1cccc(F)c1 (stereo not drawn),-2%,x,x,-7%
CCc1nnc(NC(=O)c2ccc(COc3ccc(C)cc3)o2)s1,2%,6%,0%,5µM*
O=C(/C=C/c1ccccc1)NCCC1=CCCCC1,5%,11%,-1%,u
COc1ccc(Cn2c(CCC(=O)Nc3cc(OC)c(OC)c(OC)c3)nc3cccnc32)cc1,-3%,x,x,x
O=C(O)c1ccc2noc(-c3ccccc3)c2c1,0%,3%,0%,4µM*
COc1ccc(C2=NN(C(=O)c3cccs3)C(c3ccc(OC)cc3)C2)cc1 (stereo not drawn),7%,11µM*,3%,-3%
CCCCOc1ccc(C2CCC(C(C)=O)C(C)C2)cc1 (stereo not drawn),-2%,-1%,0%,10µM*
COc1ccc(-c2csc(N3CCOCC3)n2)cc1OC,5%,-6%,0%,14µM*
CCOC(=O)c1cccc(NC(=O)[C@H](CSCc2ccccc2)N2Cc3ccccc3C2=O)c1,0%,x,x,0%
CCOc1cc(/C=N/N=C2/NC(=O)C(CC(=O)O)S2)ccc1OCc1ccc(Cl)cc1Cl (stereo not drawn),1%,25%,0%,-22%
O=C(Nc1ccccc1)N1N=C(c2cccs2)CC1c1cccs1 (stereo not drawn),x,11µM*,5%,-21%
O=C(NCCc1ccc(Cl)cc1)C(=O)NCC(c1ccco1)S(=O)(=O)c1ccc(Cl)cc1 (stereo not drawn),1%,x,x,x
CCOc1ccc(C(=S)N2CCCC2)cc1OC,-19%,0%,0%,26%
O=C(CSc1ncccn1)NC(=O)Nc1ccc2c(c1)OCCO2,-1%,-2%,0%,13µM*
O=c1oc2ccccc2nc1/C=C(\O)c1ccccc1,17%,-3%,0%,3.5µM*
COc1cccc(-c2noc(-c3ccoc3C)n2)c1,-5%,0%,0%,2%
O=C(O)c1ccc2nc(-c3cc4cccc(O)c4oc3=O)[nH]c2c1,8%,-21%,0%,x
SMILES,ERG Ets-DNA blk,Mito fusion yeast,B2AR arrestin,BRCA1 expr act
CC(C)(C)NC(=O)c1ccc(COc2ccccc2Br)o1,-4%,4%,0%,4%
Brc1ccc(-c2csc(N3CCCCCC3)n2)cc1,3%,-11%,0%,u
Cc1cc(C)c(C#N)c(SCC(=O)Nc2ccc3c(c2)OCO3)n1,1%,0%,0%,11µM*
Cc1noc(C)c1CSc1ccccc1C(=O)Nc1nccs1,15%,35µM*,0%,-21%
O=C(Nc1cccc(C(F)(F)F)c1)c1ccc2c(c1)nnn2C1CCCC1,2%,x,x,x
C=CCn1c(N)c(C(=O)Nc2ccccc2OC)sc1=S,-2%,8%,0%,-50%
CS(=O)(=O)c1ccc2nc(NC(=O)c3cccc([N+](=O)[O-])c3)sc2c1,4%,2%,-1%,5.6µM*
Cc1ccc(NC(=O)C2Cc3ccccc3C(=O)O2)cc1 (stereo not drawn),-8%,-2%,0%,4µM*
O=C(NCCc1ccccc1)c1ccc(Br)o1,2%,-1%,0%,7.1µM*
C/C(=C\C(=O)c1ccccc1)Nc1ccc(O)cc1,-9%,0%,7%,5µM*
Cc1cc2c(N)cccc2nn1,11µM*,3%,0%,0%
N#CC1=C(N)N(c2cccc(Cl)c2)C2=C(C(=O)CCC2)C1c1cc(CN2CCOCC2)cs1 (stereo not drawn),-1%,x,x,x
COc1ccccc1-c1noc(-c2ccc(NCc3ccco3)c([N+](=O)[O-])c2)n1,-3%,x,x,21%
Cc1nc(SCC(=O)Nc2ccc3c(c2)OCO3)c(C#N)c2c1CCCC2,10%,-6%,0%,7.1µM*
COCCn1c(C)cc(C(=O)COC(=O)c2cncc(Br)c2)c1C,-1%,-4%,-1%,u
